Measurements taken from PubChem BioAssay AID2023 (NMMLSC, 2009).
Out of some 320,000 compounds screened, about 1,100 (0.34%) were called active. For the sample, actives were picked, then their nearest neighbours and some compounds at random. Values without a mark were called inactive.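 How the source made its calls: active means GFP response vs DMSO above a set limit, about the screen mean plus 3 SD (cut at about 150% in these data); inconclusive means under 70 cell events counted for the yeast strain; inactive means the rest.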

Assay: TOR pathway LAP4-GFP level changes – S. cerevisiae, multiplex flow cytometry, MLPCN library, primary screen (AID 2023)
Details: 3 h, at 10 µM, hits give high values, median GFP as percent of DMSO wells

SMILES | GFP response vs DMSO
CCCc1ccc(OCC(=O)NNC(=S)NC(=O)c2ccco2)cc1 | 182% (active)
Cc1ccc2cccc(S(=O)(=O)N3CCN(c4ccccc4F)CC3)c2n1 | 110%
COC(=O)c1cc(S(=O)(=O)NC2CCN(Cc3ccccc3)CC2)cn1C | 95.7%
COc1ccccc1N1CCN(S(=O)(=O)c2ccc(Cl)cc2)CC1 | 110%
CC(C)[C@@H]1COC(c2cccc(C3=N[C@H](C(C)C)CO3)c2)=N1 | 163% (active)
Cc1ccc(-c2nn(-c3ccccc3)cc2C(=O)NC2CCC(O)CC2)cc1 (centres undefined) | 94.9%
CCCC(=O)Nc1ncnc2c1ncn2[C@@H]1O[C@@H]2OP(=O)(O)OC[C@H]2[C@H]1OC(=O)CCC | 103%
COc1ccc(O[C@H]2C=C[C@@H](c3ccccc3)O[C@@H]2CO/N=C/C[C@@H]2C=C[C@H](OC(C)=O)[C@@H](COC(C)=O)O2)cc1 | 111%
CC1(C)CC(=O)CC2(C1)NCC(c1ccccc1Cl)c1c2[nH]c2ccccc12 (centres undefined) | 107%
CCOC(=O)N1CCN(C(=O)c2cn(C)c3ccc(S(=O)(=O)N(CC)CC)cc3c2=O)CC1 | 102%
O=c1[nH]c(CCl)nc2cc(-c3ccc(Cl)cc3)sc12 | 163% (active)
O=C(c1ccc(Cl)c([N+](=O)[O-])c1)N1CCN(c2ccccc2)CC1 | 165% (active)
O=C(O)CN1c2cccc3cccc(c23)S1(=O)=O | 92.9%
O=C(Nc1ccon1)c1nc[nH]c1C(=O)NCc1ccccc1 | 94.7%
O=C(NCCS(=O)(=O)c1ccc(Br)cc1)c1ccccc1Cl | 102%
NS(=O)(=O)c1ccc(CCNC(=O)CCCn2c(SCC(=O)N3CCCC3)nc3ccsc3c2=O)cc1 | 101%
CCc1c(C)c2ccc(OC3CCCCC3=O)cc2oc1=O (centres undefined) | 99.3%
O=C(COc1cccnc1[N+](=O)[O-])Nc1ccc(Cl)cc1F | 178% (active)
C[C@H](NC(=O)C1CC(=O)N(c2ccc3c(c2)OCO3)C1)C(=O)NCc1ccco1 (some centres undefined) | 94%
Cc1cccc(C)c1NC(=O)C(Cl)C(=O)c1ccccc1 (centres undefined) | 269% (active)
Cc1ccc(-c2nn(C(C)(C)C)c3ncnc(N)c23)cc1 | 190% (active)
C[C@H]1CC[C@]2(O[C@@H](CCO)C[C@@H](O)[C@@H]2O)O1 | 105%
Cc1ccc(C(=O)NCC(=O)NC2CC2)cc1 | 97.3%
O=Cc1c(NCCCN2CCCC2=O)c2ccccc2[nH]c1=O | 100%

SMILES | GFP response vs DMSO
CCOCc1c(C(=O)N2CCN(Cc3ccc(Br)s3)CC2)oc2ccccc12 | 102%
Cc1ccc(OCC(=O)NCCCNC(=O)c2ccco2)cc1C | 90%
O=C(CCC(=O)OCc1cccc(C(=O)Oc2ccccc2)c1)Nc1cccc2ccccc12 | 104%
Cc1cccc(C)c1NC(=O)CN(C)C(=O)CCC(=O)c1ccccc1 | 104%
Nn1c(Cc2cccc3ccccc23)nnc1SCC(=O)N1CC(=O)Nc2ccccc21 | 99.1%
CCOC(=O)Cn1c(=O)oc2cc(S(=O)(=O)N(C)Cc3ccco3)ccc21 | 107%
Cc1cc(C)c(OCC(=O)N(Cc2cccs2)C2CCS(=O)(=O)C2)c(C)c1 (centres undefined) | 98.7%
CN(CCO)Cc1csc2ccc(Br)cc12 | 106%
O=C(Nc1ccccc1)c1nnsc1S(=O)(=O)c1ccc(Cl)cc1 | 187% (active)
COc1cc(OC)cc(C(=O)NCC(=O)OCc2csc(-c3ccccc3)n2)c1 | 101%
Oc1c(CN2CCN(c3ccc(F)cc3)CC2)cc(Cl)c2cccnc12 | 203% (active)
CC(C)Oc1ccc(S(=O)(=O)N2CCOCC2)cc1NC(=O)C1CSC2(C)CCC(=O)N12 (centres undefined) | 106%
C#CCOCCOCCOCCNc1nc(N2CCN(C(=O)CCCCCCCCCCNC(=O)[C@H]([C@@H](C)CC)n3cc(CCCCN=C(N)N)nn3)CC2)nc(N2CCN(C(=O)CCCCCCCCCCNC(=O)[C@H](CO)n3cc(CCCSC)nn3)CC2)n1 | 135%
Cc1onc(-c2ccccc2)c1C(=O)NNC(=S)NC(=O)c1ccc(F)cc1 | 102%
COc1cccc(CCNC(=O)c2cccc(NC(=O)C3=C(C)OCCS3)c2)c1 | 93.6%
COc1ccc(NC(=O)/C(Cl)=C(/Cl)S(=O)Cc2ccc(C)cc2)cn1 (centres undefined) | 201% (active)
COC(=O)c1ccc(-c2noc(CN(Cc3ccccn3)CC3CCCO3)n2)cc1 (centres undefined) | 98.4%
COc1ccc(CN2CN(C3CCCC3)CSC2=S)cc1 | 98.2%
C/C(=N\NS(=O)(=O)c1ccc(Cl)cc1)c1ccc(NC(=O)c2ccco2)cc1 | 94.4%
CCn1c(SCCC(C)C)nnc1-c1c[nH]c2ccccc12 | 169% (active)
CCOc1ccc(S(=O)(=O)Nc2ccc(OC)nc2)cc1 | 98.1%
Cc1ccc(S(=O)(=O)c2nnn3c2nc(N2CCN(c4ccccn4)CC2)c2ccccc23)cc1 | 104%
CC(=O)Nc1ccc(Nc2nc3c(S(=O)(=O)c4ccc(C)c(C)c4)nnn3c3ccccc23)cc1 | 89.9%
CC(C)c1nc(SCC(=O)Nc2cccc(C(=O)O)c2)c2c3c(sc2n1)CCCC3 | 99.7%

SMILES | GFP response vs DMSO
CN/C(=C\[N+](=O)[O-])NCCSCc1csc(CN(C)C)n1 | 95.9%
CC(C)CC1(C)NC(=O)N(CC(=O)Nc2ccc3c(c2)OCCO3)C1=O (centres undefined) | 95.9%
Cc1cccc(NS(=O)(=O)c2ccc(C(=O)NCC(C)(C)N3CCOCC3)cc2)c1C | 103%
Cc1ccc(C(=O)N2CCCC(c3ccccc3)=N2)cc1 | 107%
COC(=O)Nc1ccc(S(=O)(=O)N2CCN(CCN3C(=O)C4C5C=CC(C5)C4C3=O)CC2)cc1 (centres undefined) | 95.9%
Cc1onc(NC(=O)c2ccc([N+](=O)[O-])o2)c1Br | 116%
Cc1noc(C)c1S(=O)(=O)N(C)Cc1ccccc1 | 91.9%
C[C@@H](CN1CCC[C@H]1CN1C(N)=NC[C@@H]1Cc1ccccc1)N1C[C@@H](Cc2ccccc2)N(CCCC2CCCC2)C1=N | 96.6%
CC[C@@H](C)[C@@H]1CN([C@@H](C)CN2CCC[C@H]2CN2C(N)=NC[C@H]2C(C)C)C(=N)N1CCc1ccc(Cl)c(Cl)c1 | 102%
CC(C)Oc1ccc(CCC(=O)NNC(=S)NCc2ccccc2)cc1 | 103%
O=C(c1cccc(Cl)c1)N1CCN(Cc2ccccc2)CC1 | 101%
COc1cccc(C(=O)Nc2nc3ccc(S(C)(=O)=O)cc3s2)c1 | 103%
CC(C)C(=O)Nc1c2c(nn1-c1ccccc1)CSC2 | 104%
Cc1c(O)c(C)c2c(c1O)C(=O)C[C@@H](c1ccccc1)O2 | 99.7%
Cc1cccc(N)c1SC1CCCCC1O (centres undefined) | 92.2%
CCS(=O)(=O)c1cc([N+](=O)[O-])c(Sc2ccccc2N)s1 | 100%
CCCCN1C(=O)c2ccc(C(=O)Nc3ccc(S(=O)(=O)N(C)C)cc3)cc2C1=O | 93.7%
COc1ccc(N(CC(=O)NCC2CCCO2)C(=O)CCC(=O)Nc2nccs2)c(OC)c1 (centres undefined) | 91.8%
CN(C)S(=O)(=O)c1cc(C(=O)Nc2ccn(C)n2)c(Cl)cc1Cl | 6410% [may fluoresce green] (active)
O=C1C=CC(=O)N1c1ccc(N2CCCCC2)cc1 | 179% (active)
O=C(CN1C(=O)NC2(CCCC2)C1=O)NCC1CCCO1 (centres undefined) | 104%
O=C(Nc1ccccc1C(F)(F)F)c1cc(-c2ccc(O)cc2)on1 | 151% (active)
CCC1Sc2ccc(S(=O)(=O)CCC(=O)NCc3cccs3)cc2NC1=O (centres undefined) | 106%
O=C(O)CCn1c(Cc2ccccc2)nc2ccccc21 | 88.9%

SMILES | GFP response vs DMSO
Cc1ccc(SC(CC(=O)c2ccc(C(C)(C)C)cc2)C(=O)O)cc1 (centres undefined) | 170% (active)
COc1ccccc1NC(=O)C[n+]1ccccc1 | 109%
CC1(C)CC(=O)C2=C(C1)N=C1SCCC(=O)N1C2c1ccc(C(F)(F)F)cc1 (centres undefined) | 98.2%
COc1cnc(-c2ccccn2)nc1Oc1ccc(C(C)(C)C)cc1 | 107%
COC(=O)Cc1cnc(NC(=O)CSc2nc(C(C)C)cc(=O)[nH]2)s1 | 114%
COc1ccc(NC(=O)C2C3C=CC(C3)C2C(=O)NCc2ccccn2)c(OC)c1 (centres undefined) | 92.5%
O=c1[nH]c(CN2CCOCC2)nc2cc(Cl)ccc12 | 92.7%
CCCc1[nH]nc2c1C(c1ccc(OC(=O)c3ccco3)cc1)C(C#N)=C(N)O2 (centres undefined) | 93.3%
CCCCC(=O)Nc1ccc2c(c1)C(=O)NC2=O | 107%
FC(F)(F)c1cnc(Oc2ccccc2-c2nnc(-c3ccc(Cl)cc3)o2)c(Cl)c1 | 96.3%
O=C(Nc1cc(Cl)cc(Cl)c1)C(NCCCO)c1ccccc1 (centres undefined) | 99.3%
Cc1ccc(C(C[N+](=O)[O-])c2c(C)cc3ccccn23)cc1 (centres undefined) | 97.5%
O=C(C1CCCO1)N1CCN(C(=S)Nc2cccc(Cl)c2)CC1 (centres undefined) | 95.7%
C[n+]1ccc(/C=C/c2c[nH]c3ccccc23)cc1 | 214% (active)
COC(=O)c1cn(CC(=O)NCc2cccs2)c2ccccc12 | 95%
Cc1cc(=O)n2nc(N3CCCC(C(=O)NCc4ccc(Cl)cc4)C3)sc2n1 (centres undefined) | 92.3%
Cc1cc(=O)n2nc(N3CCCC(C(=O)NCCC4=CCCCC4)C3)sc2n1 (centres undefined) | 196% (active)
O=[N+]([O-])c1ccc(F)cc1Oc1nc(-c2cccnc2)nc2ccccc12 | 100%
CC(=O)Nc1ccc(S(=O)(=O)Nc2ccc(N3CCCCC3)cc2)cc1 | 105%
CCOc1ccc(-n2c(SC(C)C(=O)OC)nc3c(c2=O)SCC3)cc1 (centres undefined) | 95.9%
OC(CNCCc1ccc(Cl)cc1Cl)COc1ccccc1 (centres undefined) | 93.6%
O=C(O[C@@H]1[C@H](Cc2ccccc2)NS(=O)(=O)[C@H]2C[C@@H]3C=C[C@]12O3)c1ccccc1Br | 97.1%
